Many of the other results were omitted from the sample, so hits are more common in it than they were.
RT RNaseH block: inhibitors of HIV-1 reverse transcriptase RNase H. RT-RNase H RNA/DNA duplex cleavage, fluorescence. inhibition, % at 10 µM. P04585. 65,000 compounds, 1.9% hits. AID 565; in the data active = inhibition above about 50%
RmlCD inh mix: RmlC/RmlD inhibition, mixture screen | AID 1532 | 110,000 compounds, 0.39% hits | inhibition, % at 5.5 µM | RmlC/RmlD coupled enzyme inhibition, 384-well mixture HTS; in the data active = inhibition above about 30%, passing the limit was not always enough
RmlCD fluor art: counter-screen for RmlC/RmlD inhibitors: fluorescence artifact; 360 compounds, 96% hits; shares compounds with RmlCD inh mix; calls only; AID 1696; RmlC/RmlD assay fluorescence artifact counter-screen; call rule not given here;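 also: compound alone with no enzyme and no substrates present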
A number is an active result.

Screening Cc1cc(=O)oc2c(CN3CCCCC3)c(O)c(Cl)cc12 returned RT RNaseH block inactive, RmlCD inh mix 94 and RmlCD fluor art active.
Screening Cn1c(=O)c2c(nc3sccn32)n(C)c1=O returned RT RNaseH block inactive and RmlCD inh mix inactive.
For Cc1cc(C(=O)OCCO)c(C#N)c(N)n1 the results were RT RNaseH block inactive, RmlCD inh mix 45.6 and RmlCD fluor art active.
For O=C(Nc1ccc(-c2nc3cc(NC(=O)c4cccs4)ccc3o2)cc1)c1cccs1 the results were RmlCD inh mix 93 and RmlCD fluor art active.
`C/C(Cl)=C/Cn1c(SCc2ccc(Cl)cc2)nc2c1c(=O)[nH]c(=O)n2C` gave RT RNaseH block inactive and RmlCD inh mix inactive.
Screening CCOC(=O)CNc1c(-c2ccc(F)cc2)nc2cnccn12 returned RT RNaseH block inactive, RmlCD inh mix 50 and RmlCD fluor art active.
Screening CCOc1ccc(Nc2oc(-c3cccc(Cl)c3)nc2C#N)cc1 returned RmlCD inh mix 36 and RmlCD fluor art active.
CCOC(=O)CC(=O)CSc1nc2c(cc1C#N)CCCCCC2 was read as RT RNaseH block inactive, RmlCD inh mix 64 and RmlCD fluor art active.
Cc1[nH]n(-c2ccccc2)c(=O)c1C=Nc1cnc2ccccc2c1 was read as RmlCD inh mix 43.9 and RmlCD fluor art active.
COCCCN(C(C)=O)c1nc(-c2ccc(OC)cc2)cs1 was read as RT RNaseH block inactive and RmlCD inh mix inactive.
CC(C)CCNC(=O)c1cc(-c2ccco2)nc2ccccc12 was read as RmlCD inh mix inactive.
Cc1c(C)c2cc(Cl)c(O)c(CN(C)C)c2oc1=O was read as RT RNaseH block inactive, RmlCD inh mix 63 and RmlCD fluor art active.
Cn1c(C(=O)N2CCc3ccccc3C2)cc2c(=O)n3ccccc3nc21 was read as RT RNaseH block inactive, RmlCD inh mix 103 and RmlCD fluor art active.
`COC(=O)CC(=O)CSc1nc(C)cc(C)c1C#N` gave RT RNaseH block inactive, RmlCD inh mix 121 and RmlCD fluor art active.
`COc1ccc(C[C@H]2COC(=O)[C@@H]2Cc2ccc(OC3OC(CO)C(O)C(O)C3O)c(OC)c2)cc1OC` (stereo partly specified) gave RmlCD inh mix inactive.
`COCCCn1cnc2c(c1=O)c1nc3ccccc3nc1n2-c1ccccc1` gave RT RNaseH block inactive and RmlCD inh mix inactive.
`CCOc1ccc(N(CC(=O)N2CCc3ccccc32)S(=O)(=O)c2c(C)noc2C)cc1` gave RT RNaseH block inactive and RmlCD inh mix inactive.
For CCc1cc2c(=O)c(-c3nc4ccccc4n3C)c(C)oc2c(CN(CC)CC)c1O the results were RmlCD inh mix inactive.
For O=C(NCc1cccnc1)c1cn(CCc2ccccc2)nn1 the results were RT RNaseH block inactive and RmlCD inh mix inactive.
For CC1CC(C)(C)NC(=O)O1 (stereo unspecified) the results were RT RNaseH block inactive and RmlCD inh mix inactive.
N#CCC(=O)Nc1sc2c(c1C(N)=O)CCCC2 was read as RT RNaseH block inactive and RmlCD inh mix inactive.
Screening CC(=O)c1cc2cc(O)ccc2o1 returned RT RNaseH block inactive, RmlCD inh mix 136 and RmlCD fluor art active.
`CCOC(=O)N1CCN(c2c(F)cc3[nH]c(=S)[nH]c3c2Br)CC1` gave RT RNaseH block inactive and RmlCD inh mix inactive.
`Cn1c(SCC(=O)NCc2ccco2)nc2ccccc2c1=O` gave RT RNaseH block inactive and RmlCD inh mix inactive.
For c1ccc(-n2nnc(-c3cccnc3)n2)cc1 the results were RmlCD inh mix inactive.
`O=C1N[C@@H](Cc2ccccc2)C(=O)N2[C@@H]1C[C@]1(Br)c3ccccc3N(S(=O)(=O)c3ccccc3)[C@H]21` gave RmlCD inh mix inactive.
For CCc1ccccc1NC(=O)N[C@@H](C)C(=O)OC the results were RT RNaseH block inactive and RmlCD inh mix inactive.
For CC(=O)Oc1ccc(N2C(=O)C3C4C=CC(CO)(O4)C3C2=O)cc1 (stereo unspecified) the results were RmlCD inh mix inactive.
O=C(O)c1ccc2c(c1)C(=O)N(Cc1ccccc1)C2=O was read as RT RNaseH block inactive and RmlCD inh mix inactive.
COc1ccc(OC)c(C2CC(=O)N3CN(c4cccc(Cl)c4)CSC3=C2C#N)c1 (stereo unspecified) was read as RT RNaseH block inactive and RmlCD inh mix inactive.
For CC[C@@H](NS(=O)(=O)c1ccc(C)cc1)C(=O)Oc1ccc2c3c(c(=O)oc2c1)CCC3 the results were RmlCD fluor art active.
Screening O=C(Nc1ccccn1)C(=O)N1CCCCC1 returned RmlCD inh mix inactive.
COCCNC(=O)C1CC(c2cccc([N+](=O)[O-])c2)=NO1 (stereo unspecified) was read as RmlCD inh mix inactive.
Screening COC(=O)c1ccc2c(c1)C(C)(C)C(/C=C/c1ccc(OC)c(OC)c1OC)=[N+]2C returned RmlCD inh mix 45.4 and RmlCD fluor art active.

High-throughput results: PubChem, several laboratories
